Source: PubChem
EBV LMP1 NFkB = reduces LMP1-driven NF-kappaB luciferase signal. AID 504558. 0.69% of 350,000 active. inhibition, % at 12.5 µM. LMP1-induced NF-kappaB luciferase reporter cells, luminescence; in the data active means inhibition above about 41%; inconclusive means no clear call, values can overlap the other calls;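 further: 0% = neutral control wells and 100% = reference inhibitor control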
esBAF inh = blocks esBAF chromatin remodeling in mouse ES cells; 2% of 350,000 active; reporter increase, % at 12.5 µM; Bmi1-luciferase knock-in reporter, 24 h; 100% = twice the neutral-well signal; in the data active means activation above about 40%; inconclusive means no clear call, values can overlap the other calls;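 further: 0% = median of the plate's neutral control wells and 100% = double that signal; a rise in the Bmi1 reporter signal indicates esBAF inhibition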
MITF TRPM1 HTS = increases MITF-driven TRPM1 promoter luciferase signal; SK-MEL-5 TRPM1-promoter luciferase, 24 h; % of positive control, neutral wells = 0; activation, % at 12.5 µM; 0.75% of 300,000 active; AID 588334;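 active means mean activation of at least 80% with every replicate also reaching 80%; inconclusive means mean reaches 80% but some replicate falls short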;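 further: 0% = neutral control wells and 100% = parthenolide positive control wells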
Statin myotox sup = suppressors of simvastatin-induced myotoxicity in C2C12 myotubes; rescue of ATP level, % at 7.49 µM; 0.78% of 330,000 active; ATP luminescence, 48 h; scaled: DMSO 0, geranylgeraniol control 100; AID 602340;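 active means mean ATP rescue above about 67%, or every replicate alone reaching that limit, limit read from the data, passing the limit was not always enough; inconclusive means no clear call, values can overlap the other calls; inactive means mean under the limit and some replicate under it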;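 further: myotubes were challenged with 10 µM simvastatin during compound exposure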
TRPM1 prom inh = MITF TRPM1 promoter inhibition in SK-MEL-5 cells; SK-MEL-5 TRPM1 promoter luciferase, 24 h; inhibition, % at 12.5 µM; 0.83% of 330,000 active;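 active means mean inhibition across replicates of 60% or more, whatever share of single replicates reaches that level; inconclusive means some that reach 60%, reason not given; inactive means mean inhibition across replicates below 60%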
Wnt act = Wnt/beta-catenin pathway activation; AID 743398; activation, % at 9.35 µM; Wnt/beta-catenin reporter cell assay, activator, plate reader; 1.2% of 300,000 active; in the data active means activation above about 30%, passing the limit was not always enough; inconclusive means no clear call, values can overlap the other calls;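 further: 0% = neutral control wells and 100% = positive control wells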
Active calls of the source: *; ? = inconclusive; . = no result shown. Sampled rows, rich in hits. Any-hit rate of the full collection: about 4%.

SMILES	EBV LMP1 NFkB	esBAF inh	MITF TRPM1 HTS	Statin myotox sup	TRPM1 prom inh	Wnt act
O=C(C1CCCN(S(=O)(=O)c2ccc(F)cc2)C1)N1CCOCC1 (stereo unspecified)	-18.7	55.2*	59.5	-5.9	-63.7	43.3*
CC(=O)c1cccc(NC(=O)c2ccc(-c3ccccc3[N+](=O)[O-])o2)c1	-38.8	103.2*	25.9	4.1	-26.4	108.6*
Cn1c(=O)c2c(nc(Oc3ccccc3)n2C)n(C)c1=O	4.5	-10.3	2.2	141.5*	0.2	-1.9
CCn1c(-c2ccccc2)csc1=Nc1ccc(O)cc1	-8.9	.	59.5	.	-60.4	65.8*
O=C(COc1ccc(/C=N/NC(=O)c2cc3ccccc3o2)cc1Cl)Nc1ccccc1	-20.9	30.2	-95.3	-195.1	95.3*	.
Cc1nn(C)cc1CN(C)C(=O)c1ccc(OC2CCN(Cc3ccccn3)CC2)cc1	-3.4	-0.8	-1.2	0.1	5.1	0.6
CCOc1ccccc1NC(=O)CN(c1nccs1)S(=O)(=O)c1ccc(N)cc1	-19.6	-7.0	-1.8	5.8	2.1	-2.7
Cc1cc(/C=N/n2cnnc2)c(C)n1-c1ccc(OCc2ccc(Cl)cc2Cl)cc1	30.8	.	-92.1	.	92.5*	.
C=CCn1c(Sc2ncc([N+](=O)[O-])s2)n[nH]c1=O	?	.	.	.	82.1*	-7.5
Oc1ccc(-c2cn3c(n2)SCC3)cc1	-1.3	2.4	19.5	97.3*	-17.4	.
N/C(=N\OC(=O)COc1ccccc1)c1ccccn1	-9.3	49.4*	49.5	1.4	-50.6	48.1*
CNC(=O)C[C@H]1CC[C@H]2[C@H](COc3ccc(NC(=O)Nc4ccccc4OC)cc3C(=O)N2C)O1	.	2.2	.	18.6	.	.
CC(C)(C)S(=O)(=O)c1cnc(-c2ccccn2)nc1N	-2.1	.	1.9	.	-25.4	3.6
COc1ccc(COn2c(=O)c(C)[n+]([O-])c3ccccc32)cc1OC	5.4	2.9	-4.8	106.4*	5.9	.
O=C(NC1CCC(O)CC1)c1ccc(-c2ccc(Cl)cc2)o1 (stereo unspecified)	-37.3	63.7*	73.7	-36.8	-70.9	26.1
O=C(C[C@@H]1C/C=C\C[C@H](NC(=O)OCC2c3ccccc3-c3ccccc32)C(=O)OC[C@H]2CCCN2C1=O)N[C@@H](CO)Cc1ccccc1	6.9	-15.7	8.6	-26.9	-4.8	0.3
Cc1ccc(-c2cc(C(=O)Nc3cccc(S(=O)(=O)N(C)C)c3)c3ccccc3n2)o1	1.8	-2.2	2.7	-5.5	-4.1	-1.6
c1ccc(CN2CCN(c3ncnc4c3[nH]c3ccccc34)CC2)cc1	53.0*	-12.9	-47.3	-60.4	49.1	.
COc1ccc(CN2[C@@H](CC(=O)O)c3ccccc3S2(=O)=O)cc1	-4.8	-2.8	0.4	15.0	-4.3	-2.3
COc1ccc(NC(=S)N/C(=N/S(=O)(=O)c2ccc(C)cc2)c2ccccc2)cc1	-19.5	58.8*	30.9	-9.3	-31.7	7.4
O=C(NC(=S)NC12CC3CC(CC(C3)C1)C2)c1ccc(F)cc1	.	58.0*	.	-4.6	.	-6.7
O=C(NCCCn1ccnc1)C(=O)NCC(c1cccnc1)N1CCN(c2ccccc2)CC1 (stereo unspecified)	3.2	10.2	.	2.8	.	-1.7
O=C(O)CCCC[C@@H]1SC[C@@H]2NC(=O)N[C@@H]21	4.4	-6.7	9.1	-0.9	-8.9	1.9
COc1cc(OC)c(C#N)c(S(=O)(=O)Cc2ccccc2)c1	-4.1	2.3	11.0	-8.1	-8.4	.
O=C(N1CCOCC1)N1CCN(S(=O)(=O)c2ccc(Cl)cc2)C1	44.1*	-7.6	-3.0	-4.9	4.4	-2.7
SMILES	EBV LMP1 NFkB	esBAF inh	MITF TRPM1 HTS	Statin myotox sup	TRPM1 prom inh	Wnt act
Cc1csc(NC(=O)CNS(=O)(=O)c2cccs2)n1	3.2	7.0	.	.	6.3	.
COc1ccc(Cl)cc1NC(=O)NCc1cccnc1	0.3	.	13.2	.	-8.3	-2.6
CCn1c(CN2CCCCCC2=O)nnc1SCc1cnc(-c2ccccc2)s1	-22.9	13.1	.	-65.3	-8.3	.
COCc1cc(S(=O)c2ccc(Cl)cc2)nc(C)n1 (stereo unspecified)	5.5	.	-18.1	.	16.7	2.4
O=C(N[C@@H]1CC[C@@H](CCNC(=O)C2CCOCC2)O[C@H]1CO)c1ccccn1	.	0.8	.	-3.8	.	.
Cc1ccc(Nc2ncnc3ccccc23)cc1	-7.5	46.3*	?	1.4	-68.9	.
CN(C(=O)/C=C/c1ccc2c(c1)OCO2)c1ccccc1	-23.9	53.0*	11.2	-8.8	-12.2	13.7
